# VLA-4 inh: inhibition in human VLA-4 binding assay, primary screen, VLA-4 allosteric modulator project, MLPCN library, flow cytometry, VLA-4 expressing cells. ligand binding flow cytometry. inhibition, % (about 7 µM as worked out from the volumes in the protocol). 0.2% of 330,000 active. AID 2557, 2010; in the data active means inhibition above about 50%
# ABCB6 inh MLPCN: ABCB6 transporter inhibitors, primary screen, K562-ABCB6 cells, flow cytometry, MLPCN library | 0.19% of 360,000 active | AID 602162, 2011 | fluorescence ratio to DMSO, % at 10 µM | ATP-binding cassette sub-family B member 6 (Homo sapiens), Q9NP58 | K562-ABCB6 porphyrin accumulation, 1 h; stronger effect = lower value;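 active means fluorescence ratio to DMSO below 75%, the collection mean minus 3 SD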;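 further: signal is porphyrin accumulated inside mitochondria; 100% equals median channel fluorescence of DMSO control wells; lower ratio means ABCB6 inhibition with less porphyrin fluorescence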
# Target sequence (Q9NP58 whole entry, looked up): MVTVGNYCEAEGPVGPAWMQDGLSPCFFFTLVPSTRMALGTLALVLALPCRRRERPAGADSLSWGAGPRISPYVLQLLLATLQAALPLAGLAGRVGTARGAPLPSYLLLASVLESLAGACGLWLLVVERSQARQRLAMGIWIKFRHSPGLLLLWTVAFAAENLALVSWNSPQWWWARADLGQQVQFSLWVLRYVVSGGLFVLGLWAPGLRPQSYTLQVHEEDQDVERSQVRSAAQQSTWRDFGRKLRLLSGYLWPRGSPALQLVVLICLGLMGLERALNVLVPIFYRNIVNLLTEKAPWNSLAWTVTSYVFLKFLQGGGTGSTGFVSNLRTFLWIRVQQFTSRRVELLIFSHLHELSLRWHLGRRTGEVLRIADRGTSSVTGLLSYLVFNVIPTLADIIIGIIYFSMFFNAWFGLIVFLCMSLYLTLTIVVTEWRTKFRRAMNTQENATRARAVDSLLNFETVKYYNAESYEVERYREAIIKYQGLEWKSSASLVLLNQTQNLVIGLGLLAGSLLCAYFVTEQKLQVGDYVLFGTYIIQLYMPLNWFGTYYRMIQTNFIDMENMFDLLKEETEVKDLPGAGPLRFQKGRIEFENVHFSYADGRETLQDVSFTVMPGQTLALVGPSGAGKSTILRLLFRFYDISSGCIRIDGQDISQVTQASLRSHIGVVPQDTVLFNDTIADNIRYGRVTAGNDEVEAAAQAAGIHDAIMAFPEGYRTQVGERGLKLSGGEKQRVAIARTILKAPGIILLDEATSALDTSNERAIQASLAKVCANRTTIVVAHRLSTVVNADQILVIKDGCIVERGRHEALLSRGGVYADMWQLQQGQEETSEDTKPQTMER
# CaV13 FRET inh: Disruptors of the CACNA1D IQ motif to Ca2+-dependent inactivation inhibitor domain association, primary screening, Förster resonance energy transfer in intact living …; HEK cells, CFP/YFP FRET ICDI-IQ, plate reader, 10 min; percent FRET-ratio fall versus neutral wells; 0.098% of 340,000 active; inhibition, % at 12.3 µM; AID 743397;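 active means mean replicate inhibition of at least 30% and at least 1% of replicates passing that level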;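 further: 0% = median of the neutral control wells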
# Exocytosis inh: LAMP-1 surface exposure blockers, TALL-104 cells – cell-based, flow cytometry, MLPCN library, primary screen; inhibition, % at 10 µM; 0.66% of 360,000 active; TALL-104 LAMP-1 surface exposure; cells stimulated with thapsigargin and PMA;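 active means inhibition above about 55%, limit read from the data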
# ABCB6 blocker 1: ABCB6 transporter inhibitors, confirmation, K562-ABCB6 cells, flow cytometry, cherry pick 1; 700 tested, under 10 active; K562-ABCB6 porphyrin accumulation, 1 h; stronger effect = lower value; ratio response (% of DMSO), % at 10 µM; shares compounds with ABCB6 inh MLPCN;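 active means repeat-averaged ratio response below 75% of DMSO, the collection mean minus 3 SD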;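 further: median porphyrin fluorescence at 575 nm with 488 nm excitation from mitochondria; lower ratio means less porphyrin signal so ABCB6 inhibition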
# An asterisk follows results filed as active; x = no result given. A selection: hits, their analogues and other compounds. The true share with any hit is near 1.1%.
SMILES,VLA-4 inh,ABCB6 inh MLPCN,CaV13 FRET inh,Exocytosis inh,ABCB6 blocker 1
CC(C)=CCc1c(O)ccc(C(=O)Cc2ccccc2)c1O,21.2,64.0*,-0.7,0.7,96.0
CC(c1ccccc1)N1C(=O)C2C3C=CC(C4CC34)C2C1=O (stereo not given),7.2,102.0,-4.6,-1.1,x
COc1cc(/C=C2/C(=O)CNC2=O)ccc1O,2.3,105.0,-4.0,0.1,x
O=[N+]([O-])c1ccccc1C1Nc2cccc3cccc(c23)N1,10.9,97.0,-3.9,8.8,x
CC1CCN(c2ccc3nnc(CCC(=O)NC(C)C)n3n2)CC1,9.1,97.0,-18.7,-0.5,91.0
COCCCNC(=O)CCc1nnc2ccc(N3CCC(C)CC3)nn12,9.8,94.0,-17.0,-14.0,102.0
O=C(Oc1ccc(N(Cc2cccs2)C2=NS(=O)(=O)c3ccccc32)cc1)c1ccccc1,-21.4,66.0*,-5.6,3.3,100.0
O=C(Cc1ccc(Cl)cc1)NN1C(=O)c2ccccc2C1=O,-0.5,101.0,-6.7,-1.8,x
Cc1nc2c(C(=O)N3CCN(C)CC3)cnn2c(C)c1Cc1ccc(Cl)cc1,-6.1,99.0,-7.4,-0.6,100.0
COC(=O)C(NC(=O)CCc1nnc2ccc(N3CCCCC3)nn12)C(C)C (stereo not given),6.3,100.0,-16.3,9.2,100.0
Cc1cc(NC(=O)CSc2nncc(=O)n2N)no1,5.1,95.0,5.6,-0.5,x
O=C1NC(c2cccc(C(F)(F)F)c2)c2c(-c3ccccc3)n[nH]c21 (stereo not given),x,x,-2.3,x,x
Cc1cc(C(=O)NCCN2CCOCC2)c2ccccc2n1,14.8,74.0*,-5.4,-2.8,103.0
Cc1ccccc1-c1cnc(C(O)c2cccc(C)c2C)[nH]1 (stereo not given),x,70.0*,-3.7,-8.2,100.0
Cc1nc2c(C(=O)N3CCCCC3)cnn2c(C)c1Cc1ccccc1F,11.4,96.0,-4.3,-5.9,98.0
CC(=O)NS(=O)(=O)c1ccc(N=c2ssc3c2-c2cc(C)c(C)cc2NC3(C)C)cc1,3.1,97.0,-5.0,0.0,x
COc1cccc(CN2CCNC(=O)C2CC(=O)NCc2cn3ccccc3n2)c1OC (stereo not given),6.6,73.0*,-2.9,-0.5,97.0
CCN(CC)CC(O)Cn1c2ccccc2c2ccccc21 (stereo not given),6.9,97.0,-2.6,-0.2,x
CCOC(=O)/C(=C\c1ccccc1)C(=O)c1cc(C(C)=O)c(Nc2ccccc2)s1,-1.9,99.0,x,13.4,x
COC(=O)N1C[C@H](OC(=S)Nc2ccc(OC)cc2OC)[C@H]2C[C@@H]1c1ccccc1O2,x,x,-3.7,x,x
COCCNC(=O)CCc1nnc2ccc(N3CCC(C)CC3)nn12,9.1,96.0,-17.0,2.5,101.0
CCCN1C(=O)S/C(=C/c2ccc(N3CCOCC3)o2)C1=O,1.5,108.0,-5.8,34.3,x
CN(CC(=O)Nc1ccc(F)cc1)C(=O)COC(=O)COc1ccc(C#N)cc1,-0.7,68.0*,-15.0,-4.5,102.0
CCNc1c2c3c(cccc3n(C)c1=O)C(=O)c1ccccc1-2,5.5,x,x,x,x
CCN(CC)CCNC(=O)CCc1nnc2ccc(N3CCC(C)CC3)nn12,10.4,99.0,-15.9,-7.7,103.0
SMILES,VLA-4 inh,ABCB6 inh MLPCN,CaV13 FRET inh,Exocytosis inh,ABCB6 blocker 1
C[C@]12Cc3ccccc3C1CC1=N[C@@H](c3ccc(C(F)(F)F)cc3)O[C@@]13C[C@@H]2C(=O)N3C1CCN(Cc2ccccc2)CC1 (stereo not given in full),x,x,-18.3,x,x
CC1(C)C[C@H](O)[C@@]23C[C@@H](OC2=O)[C@]2(C)C(=CCC4[C@@]5(C)CC[C@H](O)C(C)(C)C5CC[C@]42C)[C@@H]3C1 (stereo not given in full),25.7,x,x,x,x
COc1ccc2oc(-c3ccc(NC(=O)c4ccc(N5CCOCC5)c([N+](=O)[O-])c4)cc3)nc2c1,-2.2,60.0*,-7.7,-4.7,98.0
CC(Oc1ccc(Cl)cc1Cl)c1ccnc2nc(N3CCOCC3)nn12 (stereo not given),-4.9,74.0*,-5.2,1.2,99.0
Cc1cccc(NC(=O)CNC(=O)[C@@H](Cc2ccccc2)NC(=O)[C@H]2O[C@@H](n3ccc(=O)[nH]c3=O)[C@H](O)[C@@H]2O)c1C,x,x,-4.9,x,x
COc1ccc2c(COC(=O)c3cccc(S(=O)(=O)NCC(C)C)c3)cc(=O)oc2c1,-2.2,92.0,-3.9,16.1,x
